Read-out in assay [1]: Cytochrome P450 2B6 (Homo sapiens) (UniProt P20813)
Put plainly: CLD_CYP2B6_24hr: CellzDirect (CLD) Gene Expression Assay for xenobiotic metabolism (CYP2B6) at 24 hours (AID 2283686). The essentials: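 qNPA chemiluminescent measurement of mRNA at 24 hours in human primary hepatocyte cultures from two donor preparations, with daily fresh dosing and 0.2% DMSO vehicle as baseline. Morphology-based cytotoxicity flagged yes/no.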

Read-out in assay [2]: Cytochrome P450 2C19 (Homo sapiens) (UniProt P33261)
The experiment in a line: CLD_CYP2C19_24hr: CellzDirect (CLD) Gene Expression Assay for xenobiotic metabolism (CYP2C19) at 24 hours (AID 2283687).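 Further: activity means mRNA induction above DMSO vehicle baseline.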 The essentials:
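CYP2C19 mRNA was quantified by qNPA chemiluminescence after 24 h of daily dosing of cultured human primary hepatocytes from two donors; vehicle was 0.2% DMSO, and increases over DMSO baseline were fitted.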

Read-out in assay [3]: Cytochrome P450 2C9 (Homo sapiens) (UniProt P11712)
Put plainly: CLD_CYP2C9_24hr: CellzDirect (CLD) Gene Expression Assay for xenobiotic metabolism (CYP2C9) at 24 hours (AID 2283688). In short, it runs like this:
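Induction of CYP2C9 mRNA was quantified by quantitative nuclease protection assay (chemiluminescence), gain of signal versus 0.2% DMSO vehicle, 24 h after dosing. Human primary hepatocytes (two donors) received fresh chemical daily at multiple concentrations; morphology-based cytotoxicity flagged yes/no.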

Read-out in assay [4]: Cytochrome P450 3A4 (Homo sapiens) (UniProt P08684)
Put plainly: CLD_CYP3A4_24hr: CellzDirect (CLD) Gene Expression Assay for xenobiotic metabolism (CYP3A4) at 24 hours (AID 2283689). How it is done: CLD_24hr is a cell-based, multiplexed-readout assay that uses hepatocyte, a human liver primary cell, with measurements taken at 24 hours after chemical dosing in a 96-well plate.CLD_CYP3A4_24hr is one of 16 assay component(s) measured or calculated from the CLD_24hr assay. It is designed to make measurements of mRNA induction, a form of inducible reporter, as detected with chemiluminescence signals by Quantitative Nuclease Protection Assay (qNPA) technology.Data from the assay component CLD_CYP3A4_24hr was analyzed at the endpoint, CLD_CYP3A4_24hr, in the positive analysis fitting direction relative to DMSO as the negative control and baseline of activity. Using a type of inducible reporter, gain-of-signal activity can be used to understand changes in the reporter gene as they relate to the gene CYP3A4. Furthermore, this assay endpoint can be referred to as a primary readout. To generalize the intended target to other relatable targets, this assay endpoint is annotated to the cyp intended target family, where subfamily is xenobiotic metabolism.
Human hepatocyte cultures were treated daily for two consecutive days with fresh dosing solutions containing appropriate concentrations of the 320 ToxCast chemicals (chemical identities were blinded to CellzDirect and other ToxCast collaborators), vehicle control (0.2% DMSO), and positive control inducers as summarized in Table 1. Due to the large number of treatment groups and chemicals examined, the ToxCast chemicals were divided into two groups (spanning two independent cultures of hepatocytes from separate donor preparations (Hu778: ToxCast plates 1 and 2; Hu776: ToxCast plates 3 and 4). Each preparation of human hepatocyte cultures was treated with respective vehicle control, medium only control, set of six positive controls/reference chemicals for the five hepatic receptor pathways, and a subset of eight of the ToxCast chemicals (indoxacarb, pyrithiobac-sodium, norflurazon, cyhalofop-butyl, methomyl, thiram, acetochlor, and propiconazole). These replicate data, coupled with internal replicates designed within the blinded ToxCast chemical library, provided additional data to evaluate interindividual differences between hepatocyte preparations and their potential impact on chemical profiles.Cell morphology and integrity were evaluated using phase-contrast microscopy as an indicator of hepatocyte cell health (Tyson & Green, 1987). Cultures for each treatment group (i.e., media, vehicle [0.2% DMSO], positive control inducers [multiple concentrations], and the ToxCast chemicals [multiple concentrations]) were observed and cell morphology was assessed relative to vehicle control cultures at each harvest time point (0, 6, 24, or 48 h). […] Images were evaluated at the conclusion of the study to assess changes in cell integrity and account for the effects of chemical exposure on uncharacteristic changes in concentration-dependent gene expression profiles. The results from these determinations of apparent cytotoxicity were annotated (yes/no) alongside the corresponding qNPA data for reference.At the conclusion of each treatment period, hepatocyte cultures (96-well) were washed with 1 volume of HBSS, lysed by addition of 25 ul ArrayPlate lysis buffer (HTG, Tucson, AZ), and 70 ul/well of Denaturation Oil, denatured by incubation at 95C for 10 min, and frozen at approximately -70C until analysis by nuclease protection assay (qNPA) (Roberts et al., 2007). […]

Read-out in assay [5]: organic anion transporter (SLCO1B1), SLCO1B1 (gene 10599)
The experiment in a line: CLD_SLCO1B1_24hr: CellzDirect (CLD) Gene Expression Assay for organic anion transporter (SLCO1B1) at 24 hours (AID 2283690). The essentials:
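SLCO1B1 mRNA induction read at 24 h by quantitative nuclease protection assay (chemiluminescence), analyzed against DMSO baseline. Human hepatocyte cultures from separate donors received fresh dosing solutions daily; vehicle 0.2% DMSO; cytotoxicity flagged by phase-contrast morphology.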

Read-out in assay [6]: sulfotransferase (SULT2A), SULT2A1 (gene 6822)
The experiment in a line: CLD_SULT2A_24hr: CellzDirect (CLD) Gene Expression Assay for sulfotransferase (SULT2A) at 24 hours (AID 2283694). The essentials:
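mRNA is measured by qNPA: probe hybridisation, S1 nuclease digestion, chemiluminescence, in lysates from human primary hepatocytes harvested 24 h after daily dosing. Vehicle was 0.2% DMSO. Phase-contrast microscopy flagged cytotoxicity (yes/no).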

Read-out in assay [7]: Glyceraldehyde-3-phosphate dehydrogenase (Homo sapiens) (UniProt P04406)
Put plainly: CLD_GAPDH_24hr: CellzDirect (CLD) Gene Expression Assay for Baseline Control (Glyceraldehyde 3-phosphate dehydrogenase) at 24 hours (AID 2283692). How it is done:
CLD_24hr is a cell-based, multiplexed-readout assay that uses hepatocyte, a human liver primary cell, with measurements taken at 24 hours after chemical dosing in a 96-well plate.CLD_GAPDH_24hr is one of 16 assay component(s) measured or calculated from the CLD_24hr assay. It is designed to make measurements of mRNA induction, a form of inducible reporter, as detected with chemiluminescence signals by Quantitative Nuclease Protection Assay (qNPA) technology.Data from the assay component CLD_GAPDH_24hr was analyzed at the endpoint, CLD_GAPDH_24hr, in the positive analysis fitting direction relative to DMSO as the negative control and baseline of activity. Using a type of inducible reporter, gain-of-signal activity can be used to understand changes in the reporter gene as they relate to the gene GAPDH. Furthermore, this assay endpoint can be referred to as a secondary readout, because this assay has produced multiple assay endpoints where this one serves a background control function. […]
Human hepatocyte cultures were treated daily for two consecutive days with fresh dosing solutions containing appropriate concentrations of the 320 ToxCast chemicals (chemical identities were blinded to CellzDirect and other ToxCast collaborators), vehicle control (0.2% DMSO), and positive control inducers as summarized in Table 1. […] These replicate data, coupled with internal replicates designed within the blinded ToxCast chemical library, provided additional data to evaluate interindividual differences between hepatocyte preparations and their potential impact on chemical profiles.Cell morphology and integrity were evaluated using phase-contrast microscopy as an indicator of hepatocyte cell health (Tyson & Green, 1987). Cultures for each treatment group (i.e., media, vehicle [0.2% DMSO], positive control inducers [multiple concentrations], and the ToxCast chemicals [multiple concentrations]) were observed and cell morphology was assessed relative to vehicle control cultures at each harvest time point (0, 6, 24, or 48 h). […]

Read-out in assay [8]: alkyl and aryl transferase (GSTA2), GSTA2 (gene 2939)
Put plainly: CLD_GSTA2_24hr: CellzDirect (CLD) Gene Expression Assay for alkyl and aryl transferase (GSTA2) at 24 hours (AID 2283693). As to the method: (§1) CLD_24hr is a cell-based, multiplexed-readout assay that uses hepatocyte, a human liver primary cell, with measurements taken at 24 hours after chemical dosing in a 96-well plate.CLD_GSTA2_24hr is one of 16 assay component(s) measured or calculated from the CLD_24hr assay. It is designed to make measurements of mRNA induction, a form of inducible reporter, as detected with chemiluminescence signals by Quantitative Nuclease Protection Assay (qNPA) technology.Data from the assay component CLD_GSTA2_24hr was analyzed at the endpoint, CLD_GSTA2_24hr, in the positive analysis fitting direction relative to DMSO as the negative control and baseline of activity. […] Furthermore, this assay endpoint can be referred to as a primary readout. […]
(§2) Human hepatocyte cultures were treated daily for two consecutive days with fresh dosing solutions containing appropriate concentrations of the 320 ToxCast chemicals (chemical identities were blinded to CellzDirect and other ToxCast collaborators), vehicle control (0.2% DMSO), and positive control inducers as summarized in Table 1. […] Cultures for each treatment group (i.e., media, vehicle [0.2% DMSO], positive control inducers [multiple concentrations], and the ToxCast chemicals [multiple concentrations]) were observed and cell morphology was assessed relative to vehicle control cultures at each harvest time point (0, 6, 24, or 48 h). […]

Read-out in assay [9]: Broad substrate specificity ATP-binding cassette transporter ABCG2 (Homo sapiens) (UniProt Q9UNQ0)
The experiment in a line: CLD_ABCG2_24hr: CellzDirect (CLD) Gene Expression Assay for ABC Transporter (ABCG2) at 24 hours (AID 2283685). How it is done:
as §1, with “plate.CLD_ABCG2_24hr” for “plate.CLD_GSTA2_24hr”, “CLD_ABCG2_24hr” for “CLD_GSTA2_24hr”, “CLD_ABCG2_24hr,” for “CLD_GSTA2_24hr,”
as §2

Read-out in assay [10]: HMG-CoA synthase (HMGCS2), HMGCS2 (gene 3158)
The experiment in a line: CLD_HMGCS2_24hr: CellzDirect (CLD) Gene Expression Assay for HMG-CoA synthase (HMGCS2) at 24 hours (AID 2283691). In short, it runs like this:
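qNPA with S1 nuclease digestion and chemiluminescent detection gave HMGCS2 transcript levels, fitted upward against 0.2% DMSO vehicle. Cultured human hepatocytes (two donors) received fresh compound daily and were harvested at 24 h; phase-contrast morphology flagged cytotoxicity.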

SMILES strings stand for the structures. Results filed as inconclusive are left out. The source made the active and inactive calls. How the source made its calls: active means hit-call score of the fitted dose curve at least 0.9, where 1 is the maximum; inconclusive means response in the unintended direction; inactive means score below 0.9.

Chain of Cytochrome P450 3A4 (Homo sapiens) (P08684 whole entry, looked up): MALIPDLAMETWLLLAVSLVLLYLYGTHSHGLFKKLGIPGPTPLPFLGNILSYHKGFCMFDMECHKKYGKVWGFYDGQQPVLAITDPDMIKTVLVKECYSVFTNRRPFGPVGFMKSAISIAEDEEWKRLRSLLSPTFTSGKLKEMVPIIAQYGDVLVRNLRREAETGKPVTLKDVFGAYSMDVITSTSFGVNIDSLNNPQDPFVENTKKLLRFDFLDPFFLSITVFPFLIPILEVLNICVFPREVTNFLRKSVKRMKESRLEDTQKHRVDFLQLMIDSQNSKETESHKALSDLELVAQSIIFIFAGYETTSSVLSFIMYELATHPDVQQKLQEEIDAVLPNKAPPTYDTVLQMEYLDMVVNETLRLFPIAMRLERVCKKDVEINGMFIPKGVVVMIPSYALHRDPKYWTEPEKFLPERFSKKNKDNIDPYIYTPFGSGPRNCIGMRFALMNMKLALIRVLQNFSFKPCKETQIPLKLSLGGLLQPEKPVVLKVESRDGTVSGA
Chain of Cytochrome P450 2C19 (Homo sapiens) (P33261 whole entry, looked up): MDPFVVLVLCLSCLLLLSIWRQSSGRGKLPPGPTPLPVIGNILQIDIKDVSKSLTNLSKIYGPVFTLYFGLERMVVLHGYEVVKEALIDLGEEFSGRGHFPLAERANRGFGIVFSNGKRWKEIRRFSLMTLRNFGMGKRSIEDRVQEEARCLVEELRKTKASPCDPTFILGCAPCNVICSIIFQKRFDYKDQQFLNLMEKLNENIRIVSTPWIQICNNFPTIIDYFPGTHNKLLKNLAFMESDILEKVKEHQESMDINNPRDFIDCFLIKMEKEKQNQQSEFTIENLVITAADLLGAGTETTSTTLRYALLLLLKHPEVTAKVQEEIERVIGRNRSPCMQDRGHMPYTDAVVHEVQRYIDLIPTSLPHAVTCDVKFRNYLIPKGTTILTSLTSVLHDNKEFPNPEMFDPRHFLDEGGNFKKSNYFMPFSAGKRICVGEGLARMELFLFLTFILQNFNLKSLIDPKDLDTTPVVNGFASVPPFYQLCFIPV
Chain of Glyceraldehyde-3-phosphate dehydrogenase (Homo sapiens) (P04406 whole entry, looked up): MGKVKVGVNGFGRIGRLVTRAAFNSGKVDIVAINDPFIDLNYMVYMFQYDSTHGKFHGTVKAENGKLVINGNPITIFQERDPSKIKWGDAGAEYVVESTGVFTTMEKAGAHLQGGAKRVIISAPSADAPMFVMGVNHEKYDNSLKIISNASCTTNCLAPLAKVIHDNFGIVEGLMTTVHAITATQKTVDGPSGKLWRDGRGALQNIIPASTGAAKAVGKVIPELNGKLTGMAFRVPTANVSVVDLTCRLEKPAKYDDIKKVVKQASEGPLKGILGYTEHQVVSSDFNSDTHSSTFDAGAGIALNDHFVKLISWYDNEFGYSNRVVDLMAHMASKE
Chain of Broad substrate specificity ATP-binding cassette transporter ABCG2 (Homo sapiens) (Q9UNQ0 whole entry, looked up): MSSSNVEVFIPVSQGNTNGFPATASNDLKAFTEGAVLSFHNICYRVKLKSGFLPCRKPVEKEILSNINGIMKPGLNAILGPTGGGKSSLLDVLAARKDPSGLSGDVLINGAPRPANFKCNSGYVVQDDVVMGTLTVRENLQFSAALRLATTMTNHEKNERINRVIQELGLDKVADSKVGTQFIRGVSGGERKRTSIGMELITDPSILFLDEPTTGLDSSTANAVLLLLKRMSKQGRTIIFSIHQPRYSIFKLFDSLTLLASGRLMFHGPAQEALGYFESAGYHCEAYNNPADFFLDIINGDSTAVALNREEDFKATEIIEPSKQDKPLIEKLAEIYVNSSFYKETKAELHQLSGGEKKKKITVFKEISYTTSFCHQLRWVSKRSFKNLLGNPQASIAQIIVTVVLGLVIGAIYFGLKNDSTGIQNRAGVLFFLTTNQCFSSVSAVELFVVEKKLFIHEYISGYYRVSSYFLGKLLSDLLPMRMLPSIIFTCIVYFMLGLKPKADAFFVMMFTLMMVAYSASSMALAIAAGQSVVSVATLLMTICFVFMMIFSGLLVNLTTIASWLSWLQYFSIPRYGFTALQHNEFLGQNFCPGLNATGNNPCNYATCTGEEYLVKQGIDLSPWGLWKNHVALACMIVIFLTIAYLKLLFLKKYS

`Cc1ccccc1CO[C@@H]1C[C@@]2(C(C)C)CC[C@]1(C)O2`: the AC50 (in general, the midpoint of the concentration-response curve, whichever way the signal moves) was 3.91 µM (active) in assay [1] and 20 µM (active) in assay [4]. Also, the molecule was classed as inactive in assay [2], in assay [3], in assay [5] and in assay [6].
Turning to `CCNc1nc(NC(C)C)nc(SC)n1`, the AC50 in assay [1] is 0.92 µM (active); in assay [4], 4.22 µM (active). Further, the molecule was called inactive in assay [3], in assay [7], in assay [8] and in assay [6].
In the case of `CCSC(=O)N(CC)C1CCCCC1`, the result in assay [9], in assay [2], in [5], in assay [10], in [7] and in assay [8] was inactive. Moreover, the AC50 in assay [1] is 6.17 µM (active); in assay [4], 0.000663 µM (active).
In the case of `CN(C)c1nc(=O)n(C2CCCCC2)c(=O)n1C`, the result in assay [1], in assay [2], in assay [5], in assay [7] and in assay [6] was inactive. For the same molecule, in [4], the AC50 is 3.97 µM (active).
On to `CCC(C)(CC)c1cc(NC(=O)c2c(OC)cccc2OC)on1`, for which the AC50 is 0.259 µM (active) in assay [1] and 0.0271 µM (active) in [4]. Besides, the result in assay [3], in [5] and in assay [6] was inactive.

(Values after PubChem BioAssay (EPA / NIEHS).)
